PubChem BioAssay AID2705 (National Center for Advancing Translational Sciences (NCATS), 2010)
This is one part of the list. Inconclusive results are not listed. Active and inactive are the calls of the source. The call rests on the fitted dose curve; in most records, active means well fitted inhibition curve with a large enough effect; inconclusive means small, poorly fitted or top-dose-only effect; inactive means flat fitted curve, though single readings scatter.

Target: Dual specificity tyrosine-phosphorylation-regulated kinase 1A (Homo sapiens) (UniProt Q13627)
Experiment: Assay for Inhibitors of Dual-Specificity Tyrosine-(Y)-Phosphorylation Regulated Kinase 1A (Kinase-Glo assay)
Details: recombinant DYRK1A, Kinase-Glo ATP depletion luminescence
Excerpt: NIH Molecular Libraries Probe Production Centers Network [MLPCN] NIH Chemical Genomics Center [NCGC] MLSCN Grant: 1R03MH084827-01 PI Name: Tom Misteli NCGC Assay Overview: The CMGC group of protein kinases which includes CDK-like kinases (Clk) and Dyks are essential kinases found in all eukaryotes. Clks have been implicated to play a role in the regulation of alternative splicing; while Dyrks, in particular over expression of Dyrk1A, has been linked to diseases as Down syndrome (DS; OMIM 190685) and Alzheimer disease (AD; OMIM 104300). Among the members of the CMGC group, the Clks and the Dyrks are very closely related therefore to determine validity and selectivity of an active compound observed in the CLK4 qHTS screen (AID:1770), a bioluminescent counter-screen against Dyrk1A was developed. In addition, potent and selective compounds against Dyrk1A were identified to further assess the role of this enzyme in DS and AD. Dyrk1A (Invitrogen, cat # PV3785) was assayed using ATP and DYRKtide (AnaSpec, cat# 62698) as substrates. Promega Kinase-Glo (cat# V6712) technology was used to detect the residual ATP following kinetic reaction. The Kinase-Glo Plus contains Ultra-Glo [5] luciferase and D-luciferin which generates a bioluminescence signal from the remaining ATP. No enzyme and harmine (Sigma, cat # 286044-1G), a compound shown to inhibit Dyrks were used as a positive control; while DMSO treatment was used as a negative control.
NCGC Assay Protocol Summary: Two uL/well of substrate solution (8uM Dyrktide, 2uM ATP, 25mM Tris-HCl pH 7.5, 10mM MgCl2 , 0.5mM EGTA, 5mM cystein, 0.01% Triton X-100 final concentration) was dispensed into 1536-well assay plates (Greiner, solid white, medium-binding plates) with Aurora Discovery BioRAPTR Flying Reagent Dispenser (FRD, Beckton-Dickenson). Compound solution (23 nL) was transferred to the assay plate using Kalypsys pin tool equipped with a 1536-pin tool. One uL/well enzyme solution (5nM Dyrk1A, 25mM Tris-HCl pH7.5, 10mM MgCl2, 0.5mM EGTA, 5mM cystein, 0.01% Triton X-100 final concentration) was then added using FRD yielding a total kinase reaction volume of 3uL/well. After 2 hours of room temperature incubation, 3uL Kinase-Glo detection reagent was added for a final assay volume of 6uL/well. The plates were spun for 30 seconds (1000 rpm) and incubated at ambient temperature for 2 minutes followed by a luminescence read using Perkin Elmer ViewLux plate reader at 3 seconds exposure time and 2x binning.

Row | SMILES | Potency
1 | c1coc(CCNc2ncnc3ccc(-c4ccc5c(c4)OCO5)cc23)c1 | 164 nM (active)
2 | CN(Cc1cncn1C)c1ncnc2ccc(-c3ccc4c(c3)OCO4)cc12 | 2600 nM (active)
3 | Cc1nc(C)c(-c2ccc3ncnc(NCc4ncc[nH]4)c3c2)s1 | 5190 nM (active)
4 | Cc1nc(CNc2ncnc3ccc(-c4ccc5c(c4)OCO5)cc23)cs1 | 292 nM (active)
